Laboratory results reported in PubChem BioAssay (NCATS).
Inconclusive results are not listed. Where a call stands in place of a potency, no number is given. Values without a mark were called inactive. Activity calls are given as the source filed them. Calls come from the whole dose curve; as a rule, active = well fitted inhibition curve with a large enough effect; inconclusive = small, poorly fitted or top-dose-only effect; inactive = flat fitted curve, though single readings scatter.

Each molecule was assayed against Calcium and integrin-binding protein 1 (Homo sapiens) (UniProt Q99828) (assay: Primary qHTS for Identification of Calcium Integrin Binding Protein 1 (CIB1) Competitor (AID 1508620; note: top concentration of the series differs between compounds)). Settings: CIB1-GST / FITC-alphaIIb peptide fluorescence polarization; series mostly up to 114 µM.
Calcium and integrin-binding protein 1 (Homo sapiens), sequence (Q99828 whole entry, looked up): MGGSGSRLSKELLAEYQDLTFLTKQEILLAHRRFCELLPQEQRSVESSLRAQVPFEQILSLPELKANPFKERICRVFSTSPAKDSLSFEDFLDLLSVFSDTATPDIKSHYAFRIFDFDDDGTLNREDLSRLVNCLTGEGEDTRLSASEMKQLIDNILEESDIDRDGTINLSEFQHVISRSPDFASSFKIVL
Summary of the method: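 Fluorescence polarization competition: GST-tagged CIB1 (1 uM final) preincubated with compound 15 min at room temperature, then FITC-labelled alphaIIb peptide (100 nM final) added. After 15 min at room temperature, polarization read at Ex 480/Em 540.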

**Q.** `NC1CCC(Nc2cc(-c3cccc(NCc4cccc(F)c4)n3)c(Cl)cn2)CC1` (stereo unspecified) was tested. Which Potency did it give?
**A.** inactive

**Q.** How did the Potency turn out when `CN1CCC(Nc2nc(Nc3ccc(Oc4ccccc4)cc3)c3c(=O)[nH]cc(Br)c3n2)CC1` was run?
**A.** inactive

**Q.** With `C[C@]12C=C[C@@]3(CCC4[C@](C)(CO)CCC[C@@]4(C)C3CC1)C2` (stereo partly specified) as the molecule, how does the Potency read?
**A.** inactive

**Q.** Which Potency does the source give for `NCc1c[nH]c(=S)n1[C@@H]1CCc2c(F)cc(F)cc2C1` here?
**A.** inactive

**Q.** For `Cc1cc(C(=O)N2CCCCc3ccccc32)ccc1CNC(=O)N1CCC[C@H]1C(=O)N(C)C`, which Potency is on record?
**A.** inactive

**Q.** With `C[C@@H]1O[C@@H](O[C@@H]2[C@@H](O[C@@H]3O[C@@H](C)[C@H](O[C@@H]4OC[C@H](O)[C@H](O[C@@H]5OC[C@@H](O)[C@H](O)[C@H]5O)[C@H]4O)[C@@H](O[C@@H]4OC[C@](O)(CO)[C@H]4O)[C@H]3O)[C@H](OC(=O)[C@]34CCC(C)(C)C[C@H]3C3=CCC5[C@@]6(C)C[C@H](O)[C@H](O[C@@H]7O[C@H](CO[C@@H]8OC[C@H](O)[C@H](O)[C@H]8O)[C@@H](O)[C@H](O)[C@H]7O)C(C)(C)C6CC[C@@]5(C)[C@]3(C)C[C@H]4O)OC[C@H]2O)[C@H](O)[C@H](O)[C@H]1O` (stereo partly specified) as the molecule, how does the activity change, negative = inhibition read?
**A.** -4.21% [at 12.4 µM]

**Q.** With `CC1CCN(C(=O)CC#N)CC1N(C)c1ncnc2[nH]ccc12` (stereo unspecified) as the molecule, how does the Potency read?
**A.** inactive

**Q.** For `CS(=O)(=O)NCC1CCC(Nc2nc3c(s2)CCSc2ccccc2-3)CC1` (stereo unspecified), which Potency is on record?
**A.** inactive

**Q.** With `CC1=C(CCC(C)O[C@@H]2O[C@H](CO)[C@@H](O)[C@H](O)[C@H]2O)C(C)(C)CCC1=O` (stereo partly specified) as the molecule, how does the Potency read?
**A.** inactive

**Q.** How did the Potency turn out when `C/C=C/c1ccc2oc(-c3ccc(O)c(OC)c3)c(C)c2c1` was run?
**A.** inactive

**Q.** For `COC(=O)C1=CO[C@@H](O)C2C(CO)=CCC12` (stereo partly specified), which Potency is on record?
**A.** inactive
